Results as given in PubChem BioAssay (NCATS).
Inconclusive results are not listed. Entries that show only a call come without a potency. Calls of active or inactive are those of the source. The call rests on the fitted dose curve; in most records, active means well fitted inhibition curve with a large enough effect; inconclusive means small, poorly fitted or top-dose-only effect; inactive means no such curve, though single readings can be large or run the other way.

What was measured:
[1] = system: Zika virus NS2B-NS3 protease (unlinked complex); assay: Primary screen GU Rhodamine qHTS for Zika virus inhibitors: Unlinked NS2B-NS3 protease assay (AID 1347159); further: nearly all actives have a fitted effect of over 60% in size; further: potency means the concentration at half of the fitted maximal effect
Method in brief: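 A qHTS format was used, with compound concentrations ranging up to 114 microM. Each compound was preincubated with 25 nM NS2B-NS3 protease, and the substrate was then added at 1.5 microM. Curves were fitted with a 4-parameter Hill model.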

[2] = system: Zika virus NS2B-NS3 protease (linked construct); assay: Primary screen NINDS Rhodamine qHTS for Zika virus inhibitors (AID 1347160); further: nearly all actives have a fitted effect of over 55% in size
Method in brief: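 Kinetic fluorescence (Ex 480 nm, Em 540 nm) over 15 min with 1.5 microM Rhodamine110 peptide and 25 nM linked protease.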

| Compound | Potency [1] | Potency [2] |
| --- | --- | --- |
| O=C(O)c1ccc(Nc2ncc3c(n2)-c2ccc(Cl)cc2C(c2c(F)cccc2F)=NC3)cc1 | 8.91 µM (active) |  |
| C[C@H](O)[C@@H]1C(=O)N2C(C(=O)O)=C(S[C@@H]3CN[C@H](CNS(N)(=O)=O)C3)[C@@H](C)[C@@H]12 | inactive | inactive |
| Cc1ncc(-c2ccnc(Nc3ccc(S(C)(=O)=O)cc3)n2)n1C(C)C | inactive | inactive |
| Cc1cnc(Nc2ccc(CN3CCOCC3)cc2)nc1Nc1cccc(S(=O)(=O)NC(C)(C)C)c1 | inactive | inactive |
| CCc1ccc(C(=O)Nc2cc(CN3CCN(C)CC3)cc(C(F)(F)F)c2)cc1C#Cc1cnc2ccnn2c1 | inactive | inactive |
| OCCNC1CCCc2c1[nH]c1ccc(-c3ccccc3)cc21 (stereo not drawn) | inactive | inactive |
| CCC[C@H]1C[C@H](C(=O)N[C@@H]([C@@H]2O[C@@H](SC)[C@@H](O)[C@@H](O)[C@@H]2O)[C@H](C)Cl)N(C)C1 | inactive | inactive |
| C[C@H]1[C@@H](OC(=O)CCC(=O)O)O[C@@H]2O[C@@]3(C)CC[C@@H]4[C@H](C)CC[C@@H]1[C@@]24OO3 | inactive | inactive |
| FC(F)c1nc2ccccc2n1-c1nc(N2CCOCC2)nc(N2CCOCC2)n1 | inactive | inactive |
| c1ccc2c(Oc3nc(Nc4ccc(N5CCOCC5)cc4)c4ncn(C5CCCCC5)c4n3)cccc2c1 | inactive | inactive |
| Cc1ccccc1C(=O)Nc1ccc(C(=O)N2CCCC(O)c3cc(Cl)ccc32)c(C)c1 (stereo not drawn) | inactive | inactive |
| C[N+]1(C)[C@@H]2C[C@@H](OC(=O)C(O)(c3cccs3)c3cccs3)C[C@H]1[C@@H]1O[C@@H]12 | inactive | inactive |
